The values below come from PubChem BioAssay (NCATS).

Assay [1] in a line: Quantitative High-Throughput drug screen in 47 multiple myeloma cell lines against the NCATS MIPE library collection: KMS12PE_JCRB cell viability assay (AID 1918972). Further: nearly all actives have a fitted effect of over 30% in size. In a few lines: (§1)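 qHTS of the MIPE 4.0 collection: 500 myeloma cells/well, 48 h drug exposure at 37C in 5% CO2, then CellTiter-Glo for 5 min at room temperature before luminescence reading.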
A short description of assay [2]: Quantitative High-Throughput drug screen in 47 multiple myeloma cell lines against the NCATS MIPE library collection: KMS21BM_JCRB cell viability assay (AID 1918974). Conditions: ATP luminescence, 48 h; viability: at 45.8 µM (top of the series). In a few lines:
(§2)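 Viability readout: CellTiter-Glo luminescence following 5 min room-temperature incubation with reagent. Prior exposure: 48 h, 37C, humidified 5% CO2, 500 cells per well.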

Assay [3] in a line: Quantitative High-Throughput drug screen in 47 multiple myeloma cell lines against the NCATS MIPE library collection: KMS26_JCRB cell viability assay (AID 1918975). Further: nearly all actives have a fitted effect of over 45% in size. The essentials: as §1
The nature of assay [4]: Quantitative High-Throughput drug screen in 47 multiple myeloma cell lines against the NCATS MIPE library collection: MMM1_PLB cell viability assay (AID 1918976). Further: nearly all actives have a fitted effect of over 35% in size. In a few lines:
(§3)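 Viability after 48 h drug exposure was measured as ATP-dependent luminescence. Cells, 500 per well, sat at 37 °C under 5% CO2; DMSO wells set 100%, media-only wells 0%.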

The nature of assay [5]: Quantitative High-Throughput drug screen in 47 multiple myeloma cell lines against the NCATS MIPE library collection: NCIH929_DSMZ cell viability assay (AID 1918978). Further: nearly all actives have a fitted effect of over 35% in size. In a few lines: as §3
The nature of assay [6]: Quantitative High-Throughput drug screen in 47 multiple myeloma cell lines against the NCATS MIPE library collection: OCIMY1_PLB cell viability assay (AID 1918979). Further: nearly all actives have a fitted effect of over 35% in size. The essentials:
as §3

Assay [7] is described as follows: Quantitative High-Throughput drug screen in 47 multiple myeloma cell lines against the NCATS MIPE library collection: MM1S_ATCC cell viability assay (AID 1918980). Further: nearly all actives have a fitted effect of over 45% in size. In a few lines:
as §3

The nature of assay [8]: Quantitative High-Throughput drug screen in 47 multiple myeloma cell lines against the NCATS MIPE library collection: MM1R_ATCC cell viability assay (AID 1918981). Further: nearly all actives have a fitted effect of over 35% in size. In a few lines: as §3
Assay [9] in a line: Quantitative High-Throughput drug screen in 47 multiple myeloma cell lines against the NCATS MIPE library collection: LP1_DSMZ cell viability assay (AID 1918982). Further: nearly all actives have a fitted effect of over 35% in size. The essentials: as §3
Assay [10] is described as follows: Quantitative High-Throughput drug screen in 47 multiple myeloma cell lines against the NCATS MIPE library collection: L363_DSMZ cell viability assay (AID 1918984). Further: nearly all actives have a fitted effect of over 40% in size. The essentials: as §3
The nature of assay [11]: Quantitative High-Throughput drug screen in 47 multiple myeloma cell lines against the NCATS MIPE library collection: KMS34_JCRB cell viability assay (AID 1918985). Further: nearly all actives have a fitted effect of over 40% in size. In a few lines: as §3
Assay [12] is described as follows: Quantitative High-Throughput drug screen in 47 multiple myeloma cell lines against the NCATS MIPE library collection: OCIMY7_PLB cell viability assay (AID 1918987). Further: nearly all actives have a fitted effect of over 65% in size. The essentials:
as §3

Assay [13] in a line: Quantitative High-Throughput drug screen in 47 multiple myeloma cell lines against the NCATS MIPE library collection: OCIMY5_PLB cell viability assay (AID 1918988). Further: nearly all actives have a fitted effect of over 65% in size. In a few lines:
as §3

The nature of assay [14]: Quantitative High-Throughput drug screen in 47 multiple myeloma cell lines against the NCATS MIPE library collection: OPM1_PLB cell viability assay (AID 1918989). Further: nearly all actives have a fitted effect of over 40% in size. In a few lines:
as §3

Assay [15] is described as follows: Quantitative High-Throughput drug screen in 47 multiple myeloma cell lines against the NCATS MIPE library collection: U266_ATCC cell viability assay (AID 1919864). Further: nearly all actives have a fitted effect of over 35% in size. In a few lines: as §3
Assay [16] is described as follows: Quantitative High-Throughput drug screen in 47 multiple myeloma cell lines against the NCATS MIPE library collection: KMS20_JCRB cell viability assay (AID 1918973). Further: nearly all actives have a fitted effect of over 45% in size. The essentials:
as §2

The nature of assay [17]: Quantitative High-Throughput drug screen in 47 multiple myeloma cell lines against the NCATS MIPE library collection: MOLP8_DSMZ cell viability assay (AID 1918977). Further: nearly all actives have a fitted effect of over 45% in size. The essentials: as §3
The nature of assay [18]: Quantitative High-Throughput drug screen in 47 multiple myeloma cell lines against the NCATS MIPE library collection: KMS28PE_JCRB cell viability assay (AID 1918983). Further: nearly all actives have a fitted effect of over 35% in size. The essentials: as §3
A short description of assay [19]: Quantitative High-Throughput drug screen in 47 multiple myeloma cell lines against the NCATS MIPE library collection: XG6_PLB cell viability assay (AID 1919865). Further: nearly all actives have a fitted effect of over 40% in size. The essentials:
as §3

Assay [20] in a line: Quantitative High-Throughput drug screen in 47 multiple myeloma cell lines against the NCATS MIPE library collection: SKMM1_PLB cell viability assay (AID 1919863). Further: nearly all actives have a fitted effect of over 35% in size. Conditions: SKMM1 myeloma viability, CellTiter-Glo ATP, 48 h; viability: active compounds read low. In a few lines:
as §3
Background: ATP-based viability assays read luminescence as a measure of living cells.

Records with an inconclusive call do not appear. A number with no mark means an inactive call. The source made the active and inactive calls. The call rests on the fitted dose curve; in most records, active means well fitted curve in the direction sought with a large enough effect; inconclusive means small, poorly fitted or top-dose-only effect, or another doubt; inactive means no such curve, though single readings can be large; an effect the other way counts as inactive or inconclusive.
Potency means the concentration at half of the fitted maximal effect.

As for `O=C(Nc1ccncc1)C(=O)c1cn(Cc2ccc(Cl)cc2)c2ccccc12`, the Potency in assay [1] is 0.0209 µM (active); in assay [2] it was 0.0074 µM (active); in assay [3], 9.35 µM (active); in assay [4] it was 14.8 µM (active); in [5] it was 1.32 µM (active); in assay [6] it was 0.118 µM (active). For the same molecule, the Potency is 0.264 µM (active) in assay [7]; 0.187 µM (active) in assay [8]; 0.0935 µM (active) in [9]; 0.0132 µM (active) in [10]; 0.0469 µM (active) in assay [11]; 0.001 µM (active) in [12]. Further, the values for the Potency in assay [13] and in assay [14] were 0.0372 µM (active) and 0.0526 µM (active), respectively. Also, the Potency entry in assay [15] is “inactive”.
Consider `Clc1ccccc1C(c1ccccc1)(c1ccccc1)n1cccn1`, for which the Potency entry in assay [1], in assay [16], in [5], in assay [6] and in [19] was “inactive” in each case. Moreover, the Potency in assay [17] was 16.6 µM (active); in [7], 0.469 µM (active); in [8], 23.5 µM (active); in assay [18], 11.8 µM (active); in assay [15] it was 10.5 µM (active).
Consider `C[C@@H]1O[C@@H](O[C@@H]2C=C3CC[C@@H]4[C@@H](CC[C@]5(C)[C@H](c6ccc(=O)oc6)CC[C@@]45O)[C@@]3(C)CC2)[C@H](O)[C@H](O)[C@H]1O`, for which the Potency was 0.0074 µM (active) in [1]; 0.0264 µM (active) in assay [2]; 0.0418 µM (active) in assay [3]; 0.0264 µM (active) in assay [4]; 0.0296 µM (active) in assay [17]; 0.0469 µM (active) in [5]. Further, the Potency in assay [6] was 0.0166 µM (active); in assay [7], 0.0296 µM (active); in [8], 0.0264 µM (active); in [9], 0.0066 µM (active); in assay [18], 0.0166 µM (active); in assay [10], 0.0083 µM (active). Also, the Potency in assay [11] is 0.0332 µM (active); in assay [12], 0.0132 µM (active); in assay [13], 0.0132 µM (active); in assay [14], 0.0296 µM (active); in assay [15], 0.0093 µM (active); in assay [19] it was 0.0166 µM (active).
As to `Cc1c(C(=O)Nc2cccc(C(F)(F)F)c2)cc(-c2ccccc2)n1CCCN1CCOCC1`, the Potency is 10.5 µM (active) in assay [1]; 16.6 µM (active) in assay [16]; 18.7 µM (active) in assay [2]; 11.8 µM (active) in assay [3]; 20.9 µM (active) in assay [4]; 20.9 µM (active) in [17]. The Potency in assay [7] was 20.9 µM (active); in assay [18], 16.6 µM (active); in assay [10] it was 5.9 µM (active); in assay [12], 0.372 µM (active); in assay [13], 16.6 µM (active); in [14], 18.7 µM (active). The Potency in assay [20] is 26.4 µM (active); in assay [15] it was 16.6 µM (active).
For `O=c1[nH]c2ccccc2n1C1CCN(Cc2ccc(-c3[nH]c4cc5ncnc5cc4nc3-c3ccccc3)cc2)CC1`, the Potency is 10.5 µM (active) in [1]; 16.6 µM (active) in assay [2]; 23.5 µM (active) in assay [3]; 14.8 µM (active) in assay [4]; 18.7 µM (active) in assay [6]; 18.7 µM (active) in [7]. The Potency in assay [8] is 16.6 µM (active); in assay [9], 20.9 µM (active); in assay [18], 20.9 µM (active); in assay [10], 5.9 µM (active); in [12], 8.33 µM (active); in assay [13], 16.6 µM (active). Moreover, the Potency in assay [20] was 20.9 µM (active); in [19], 7.43 µM (active).
In the case of `C=C1C[C@H]2[C@H]3CCC(=O)[C@@]3(C)CC[C@@H]2[C@@]2(C)C=CC(=O)C=C12`, the Potency is 29.6 µM (active) in [1]; 14.8 µM (active) in assay [2]; 6.62 µM (active) in assay [4]; 9.35 µM (active) in assay [12]; 20.9 µM (active) in assay [15]. The Potency result in [9] is “inactive”.
Regarding `CCOP(=O)(OCC)C(C)NC(=O)N(CCCl)N=O` (stereo not drawn), the Potency entry in assay [1], in assay [5], in assay [6], in [8], in assay [18] and in [10] was “inactive” throughout. For the same molecule, the Potency entry in [12], in assay [14], in assay [15] and in assay [19] was “inactive” throughout.
On to `C[C@]12CC[C@H]3[C@@H](CCC4=CC(=O)CC[C@@]43C)[C@H]1CC[C@H]2OC(=O)CCC1CCCC1`, for which the Potency result in assay [1], in assay [6], in assay [18], in assay [10] and in [15] was “inactive” each time. Moreover, the Potency in [4] is 23.5 µM (active); in assay [13] it was 20.9 µM (active).
As for `CC(C)N(CCNC(=O)CN1CCCC1=O)C(C)C`, the Potency result in [1], in assay [17], in [5], in assay [6], in assay [8] and in [9] was “inactive” throughout. For the same molecule, the Potency result in assay [18], in assay [10], in assay [11], in [15] and in assay [19] was “inactive” in each case.
`CC(=CCCC1=CCC(C2=CC(=O)OC2O)OC1O)CCC1=C(C)CCCC1(C)C` (stereo not drawn): the Potency entry in [1], in assay [3], in assay [17], in [6], in [8] and in assay [9] was “inactive” each time. For the same molecule, the Potency in [7] is 20.9 µM (active); in assay [10], 2.35 µM (active); in assay [15] it was 18.7 µM (active); in [19] it was 16.6 µM (active).
As for `CCN1C[C@]2(OC(=O)c3ccccc3NC(C)=O)CC[C@H](OC)[C@@]34[C@H]5CC6[C@@H](OC)C[C@](O)(C(C[C@@H]23)[C@@H]14)[C@@]5(O)[C@@H]6OC`, the Potency entry in [1], in assay [3], in [5], in assay [7], in assay [8] and in assay [9] was “inactive” in each case. In addition, the Potency result in assay [18], in assay [10], in assay [12], in assay [13], in assay [15] and in assay [19] was “inactive” in each case.
As for `C#CC1(O)CCC2C3CCC4=CC(=O)CCC4(C)C3CCC21C` (stereo not drawn), the Potency result in assay [1], in assay [6], in assay [7], in [8], in [9] and in assay [11] was “inactive” in each case. In addition, the Potency result in [15] and in assay [19] was “inactive” in each case. For the same molecule, the Potency in assay [4] is 9.35 µM (active); in [18], 20.9 µM (active).
For the molecule `NC1=NC(=O)N2CC12` (stereo not drawn), the Potency in assay [1] is 10.5 µM (active); in assay [5], 9.35 µM (active); in assay [10], 9.35 µM (active); in assay [12] it was 20.9 µM (active); in assay [19] it was 9.35 µM (active). Further, the Potency entry in assay [6], in [7], in assay [8], in assay [9] and in assay [11] was “inactive” throughout.
For the molecule `O=C(O)CNC(=O)c1c(O)c2ccccc2n(Cc2ccccc2)c1=O`, the Potency result in assay [1], in [3], in [17], in [6], in [8] and in assay [9] was “inactive” each time. Besides, the Potency entry in assay [10], in assay [11], in [13], in assay [14] and in assay [19] was “inactive” in each case.
